Data on 26 compounds can be found in PubChem BioAssay (Tox21).

Molecules are shown by their SMILES. Several values for one entry are separate records, joined by “and”; a condition that tells them apart may be missing. Equal values may be shown once. Inconclusive results are not listed. Where a call stands in place of a potency, no number is given. Values without a mark were called inactive. Activity calls are given as the source filed them. Calls come from the whole dose curve; as a rule, active = well fitted inhibition curve with a large enough effect in the repeat runs; inconclusive = weak or mixed curves; inactive = no such curve, though single readings can be large or run the other way.
Potency is the fitted concentration of half-maximal effect.

Aromatase (Homo sapiens), sequence (P11511 whole entry, looked up): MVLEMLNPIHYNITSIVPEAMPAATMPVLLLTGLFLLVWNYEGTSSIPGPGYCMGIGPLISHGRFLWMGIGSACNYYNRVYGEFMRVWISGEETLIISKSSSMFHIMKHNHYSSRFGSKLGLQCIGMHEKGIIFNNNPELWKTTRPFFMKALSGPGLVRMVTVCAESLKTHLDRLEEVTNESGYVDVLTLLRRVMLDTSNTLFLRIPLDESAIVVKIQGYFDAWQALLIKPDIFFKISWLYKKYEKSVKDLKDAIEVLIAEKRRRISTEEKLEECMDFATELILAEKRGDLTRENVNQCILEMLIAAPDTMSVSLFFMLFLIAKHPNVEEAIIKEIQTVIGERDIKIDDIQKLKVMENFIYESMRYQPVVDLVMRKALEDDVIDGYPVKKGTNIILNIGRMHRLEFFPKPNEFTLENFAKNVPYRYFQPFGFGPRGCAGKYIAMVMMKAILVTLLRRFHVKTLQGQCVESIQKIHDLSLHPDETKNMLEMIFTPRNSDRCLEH

This experiment has as its target Aromatase (Homo sapiens) (UniProt P11511). The experiment can be described thus: qHTS assay to identify aromatase inhibitors (AID 743083). Note: nearly all actives have a fitted effect of over 55% in size. The note with it: MCF-7 aro ERE, testosterone-driven ERE luciferase, 24 h; series mostly up to 70.3 µM; activity, negative = inhibition: at the top concentration.
`CC(C)NCC(O)c1ccc(O)c(O)c1` (stereo unspecified): the Potency result was “inactive”.

With `O=C1OC2(c3ccccc31)c1cc(Br)c(O)c(Br)c1Oc1c2cc(Br)c(O)c1Br`, the Potency result is “inactive”.

In the case of `C[C@](N)(Cc1ccc(O)c(O)c1)C(=O)O`, the Potency entry is “inactive”.

Take `CCCCC1(COC(=O)CCC(=O)O)C(=O)N(c2ccccc2)N(c2ccccc2)C1=O`: the Potency result is “inactive”.

In the case of `O=S1(=O)OC(c2ccc(O)cc2)(c2ccc(O)cc2)c2ccccc21`, the Potency result is “inactive”.

In the case of `CCCCCCCC(=O)OCC(COC(=O)CCCCCCC)OC(=O)CCCCCCC`, the Potency result is “inactive”.

`O=c1[nH]cc(F)c(=O)[nH]1`: the Potency entry is “inactive”.

In the case of `CCN(CC)C(=O)c1cccc(C)c1`, the Potency entry was “inactive”.

As to `NS(=O)(=O)c1cc2c(cc1Cl)NCNS2(=O)=O`, the Potency result is “inactive”.

Take `C=C(C)C(=O)OCC(C)O` (stereo unspecified): the Potency entry is “inactive”.

For the compound `O=CC(=O)c1ccccc1`, the “activity, negative = inhibition” value was 18.1%.

Turning to `CC(=O)C(=O)O`, the Potency result is “inactive”.

With `Oc1ccccc1`, the Potency entry was “inactive”.

As to `Cc1ncc([N+](=O)[O-])n1C`, the Potency entry is “inactive”.

As for `CN(N=O)C(=O)N[C@@H]1[C@@H](O)[C@H](O)[C@@H](CO)O[C@@H]1O`, the Potency entry was “inactive”.

As for `CN(C)C(=O)Nc1ccc(Cl)c(Cl)c1`, the Potency result was “inactive”.

Turning to `Cc1cccc(C)c1`, the Potency result was “inactive”.

With `O=C(Nc1ncc([N+](=O)[O-])s1)c1cccs1`, the “activity, negative = inhibition” value is -10.3%.

For the compound `COc1ccc(C(Cl)=C(c2ccc(OC)cc2)c2ccc(OC)cc2)cc1`, the Potency is 8.59 µM (active) and 12.2 µM (active).

With `C=CCc1ccc(O)c(OC)c1`, the Potency result was “inactive”.

As for `Cc1ncc([N+](=O)[O-])n1CCO`, the Potency result was “inactive”.

As to `Nc1ccc([N+](=O)[O-])cc1O`, the “activity, negative = inhibition” value is 15.7%.

`CCCc1cc(=O)[nH]c(=S)[nH]1`: the Potency entry is “inactive”.

For `COc1cccc(O)c1O`, the Potency was 35.7 µM (active).

Take `CCOc1ccc(NC(C)=O)cc1`: the Potency result was “inactive”.

Take `O=c1[nH]cnc2c1ncn2[C@H]1CC[C@@H](CO)O1`: the Potency entry is “inactive”.
